KB-V1 cytotox: qHTS assay for MDR1-selective chemotherapeutics: Primary screen using the drug-selected MDR subline cells KB-V1. KB-V1 MDR cells viability, CellTiter-Glo, 72 h. Potency, µM (titrated, usually from 46.1 µM), most hits filed as cytotoxic. 3.4% of 400,000 active. AID 1347076, 2019; further: on the % scale 0 is the no-effect control and ±100 the full control effect; nearly all actives have a fitted effect of over 60% in size
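Readout: CellTiter-Glo luminescence, 10 min after addition. Cells: KB-V1 MDR subline, 72 h at 37 degrees C with compound. Analysis: corrected, normalized data fitted to concentration-effect curves.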
SW480 rereplic: A quantitative high throughput screen for small molecules that induce DNA re-replication in SW480 colon adenocarcinoma cells; SW480 DNA re-replication, Hoechst DNA content imaging, 48 h; Potency, µM (doses to about 46.1 µM), for the others: at the highest dose re-replication activation, most hits filed as activators; 1.8% of 340,000 active; AID 624297, 2012; further: % of control where 0% means no effect; nearly all actives have a fitted effect of over 55% in size
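Compounds, transferred as 23 nL by pin tool, were incubated with cells for 48 hr; DNA content per nucleus was then quantified by Hoechst staining and fluorescence plate imaging.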
KB-3-1 tox: qHTS assay for MDR1-selective chemotherapeutics: Primary screen using the parental adenocarcinoma cell KB-3-1 | AID 1347075, 2019 | Potency, µM (doses to about 46.1 µM), actives largely listed as cytotoxic | KB-3-1 viability, CellTiter-Glo ATP luminescence, 72 h | 1.4% of 400,000 active; further: on the % scale 0 is the no-effect control and ±100 the full control effect; nearly all actives have a fitted effect of over 60% in size
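Luminescent ATP read-out (CellTiter-Glo) measures survival of drug-naive KB-3-1 cells after 72 h compound exposure at 37 °C. Titration series was screened from lowest to highest concentration, with DMSO vehicle plates as background controls.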
PTAP TSG101 blk: qHTS Assay for Iinhibitors of HIV-1 Budding by Blocking the Interaction of PTAP/TSG101. Tumor susceptibility gene 101 protein (Homo sapiens), Q99816. Fluorescence polarization, FITC-PTAP peptide / Tsg101 binding. Potency, µM (doses to about 115 µM), for inactives: at the highest dose activity change, negative = inhibition, hits mostly inhibitors. 340,000 tested, under 10 active; active means well fitted inhibition curve with a large enough effect in the main read-out, with a control signal flat, not every such curve was filed as active; inconclusive means small, poorly fitted or top-dose-only effect, or effect the other way, or a change in a side signal; inactive means no such curve, though single readings can be large or run the other way; further: % of control where 0% means no effect
Target sequence (Q99816 whole entry, looked up): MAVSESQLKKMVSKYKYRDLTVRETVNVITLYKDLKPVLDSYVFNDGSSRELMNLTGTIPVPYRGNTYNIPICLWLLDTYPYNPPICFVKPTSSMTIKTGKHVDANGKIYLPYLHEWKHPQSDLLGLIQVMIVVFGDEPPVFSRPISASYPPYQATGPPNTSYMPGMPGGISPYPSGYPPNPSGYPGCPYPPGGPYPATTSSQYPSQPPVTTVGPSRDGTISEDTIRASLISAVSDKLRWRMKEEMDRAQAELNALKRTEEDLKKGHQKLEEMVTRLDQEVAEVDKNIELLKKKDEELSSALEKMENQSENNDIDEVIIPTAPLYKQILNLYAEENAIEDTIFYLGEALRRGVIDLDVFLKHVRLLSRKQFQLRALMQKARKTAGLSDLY
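Fluorescence polarization binding of Tsg101 binding domain (10 uM final) to FITC-labeled PTAP peptide (50 nM final) in HEPES pH 7.5 buffer with NaCl, Tween 20, EDTA, TCEP. Compounds added before peptide; binding 20 min at RT.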
MCF10A rerep: A quantitative high throughput screen for small molecules that induce DNA re-replication in MCF 10a normal breast cells; MCF 10A DNA re-replication, Hoechst nuclear intensity, 48 h; 2.9% of 350,000 active; AID 624296, 2012; Potency, µM (highest dose often 46.1 µM), inactives show at the highest dose activity, positive = re-replication, usual class: activators; further: % of control where 0% means no effect; nearly all actives have a fitted effect of over 50% in size
PINK1 modulator: A Quantitative High throughput Screen to Identify Chemical Modulators of PINK1 Expression. PINK1 immunofluorescence, high-content cytometry, 24 h. 0.2% of 410,000 active. Potency, µM (doses to about 76.6 µM), for the others: top-dose activation (PINK1 increase), actives largely listed as activators. AID 624263, 2012; active means well fitted activation curve with a large enough effect; inconclusive means small, poorly fitted or top-dose-only effect; cell line not stated here; further: % of control where 0% means no effect; nearly all actives have a fitted effect of over 65% in size
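Stable cell line, 250 cells/well, 12 h attachment; compounds pinned at 5 concentrations, 24 h; CCCP control. Fixed with nuclear dye, primary antibodies 12 h at 10 degrees C, secondary plus cell stain; laser-scanning cytometer read.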
* hit, by the source's call; i = inactive; u = inconclusive; x = no result given; [ ] = dose if it differs, or a comment. A selection: hits, their analogues and other compounds. The true share with any hit is near 6.8%. Unless noted, the call rests on the fitted dose curve; in most records, active means well fitted curve in the direction sought with a large enough effect; inconclusive means small, poorly fitted or top-dose-only effect, or another doubt; inactive means no such curve, though single readings can be large; an effect the other way counts as inactive or inconclusive. Potency means the concentration at half of the fitted maximal effect.

SMILES | KB-V1 cytotox | SW480 rereplic | KB-3-1 tox | PTAP TSG101 blk | MCF10A rerep | PINK1 modulator
c1ccc(-c2nc3c4ccccc4ccn3c2CN2CCOCC2)cc1 | u | -7% | i | -1% | -5% | -1%
COc1ccc(C(=O)COC(=O)c2ccccc2O)c(OC)c1 | i | -2% | i | 0% | 7% | -1%
O=C(CC1NCCNC1=O)Nc1ccccc1F (stereo not given) | i | x | i | x | x | 2%
Cc1cccc2cc(CN(Cc3cccs3)S(=O)(=O)c3ccc4c(c3)OCCO4)c(=O)[nH]c12 | 5.2µM* | 15% | u | -1% | 18% | 1%
Cc1ccc(S(=O)(=O)Cc2nc(-c3ccc(C(=O)NCc4ccccc4)cc3)oc2C)cc1 | x | x | x | x | x | 6%
CCCCOc1ccc(OC(=O)c2sc3ncn(Cc4cccc(F)c4)c(=O)c3c2C)cc1 | u | x | i | x | x | 1%
CCOC(=O)c1cccc(NC(=O)CCCn2c(C)c3cnn(-c4ccccc4)c(=O)c3c2C)c1 | i | x | i | x | x | -1%
COc1ccc(C(=O)Oc2cc(-c3ccc(OC)c(OC)c3)cc(=O)c3c(C)oc(C)c23)cc1 | i | x | i | x | x | -1%
Cc1c(C(=O)N/N=C/c2c(O)ccc3ccccc23)nnn1-c1nonc1N | i | 0.73µM* | u | -7% | -1% | -1%
CCCCCCCCCCCCCCCCCC(=O)OC[C@@H](O)[C@H]1OC[C@H](O)[C@H]1O | x | -1% | x | x | -2% | x
COC(=O)c1ccccc1-c1cc(C)cc2c1OC(CNC(=O)c1cnc(C)cn1)C2 (stereo not given) | x | x | x | x | x | 1%
COc1cc(C(=O)Nc2cccc(-c3nc4cc(C)ccc4o3)c2C)cc(OC)c1OC | i | 1% | i | -5% | 7.3µM* | 9%
COc1ccc(/C=N/Nc2ccccn2)cc1OC | i | u | i | -1% | 0% | 1%
Cc1cccc(N/C(N)=N/c2nc(CSc3ccc(Cl)cc3)cc(=O)[nH]2)c1 | i | u | i | -2% | 3.7µM* | 5%
COc1ccccc1-c1ccnc(-n2ncc(C(=O)N[C@H]3CCCCNC3=O)c2C2CC2)n1 | x | x | x | x | x | 10%
COc1cc2ccc(=O)oc2c(O)c1OCC=C(C)C | i | 2.1µM* | i | -2% | -10% | x
O=C(NC(=S)Nc1ccccc1O)c1ccc(-c2ccc(Cl)cc2)o1 | i | 14% | u | 0% | 16µM* | 0%
Cc1ccc(-c2nnc(N3CCCCCC3)c3ccccc23)cc1 | u | 10% | 23µM* | -5% | u | u
CCCCNC(=O)Cn1c(=O)cc(C)c2c(C)nn(-c3cccc(Cl)c3C)c21 | i | x | i | x | x | -1%
Cc1cnc(C)c(-c2cccc3c2OC(CNC(=O)/C=C/c2ccncc2)C3)n1 (stereo not given) | x | x | x | x | x | 0%
COc1ccc(C(=O)N(C)c2ccccc2C(=O)NCCc2ccccc2)cc1 | 5.8µM* | 26% | 2.9µM* | -2% | 1% | 0%
CCN1CCc2c(sc(NC(=O)c3ccc(S(=O)(=O)N4CCOCC4)cc3)c2C(=O)OC)C1 | i | u | i | -2% | 15µM* | -1%
CCc1n[nH]c(=S)n1/N=C/c1ccc(N(C)c2ccccc2)cc1 | i | -3% | i | -2% | u | 5%
CC(C)n1c(=N)c(C(=O)NC2CCCCC2)cc2c(=O)n3ccccc3nc21 | u | x | i | x | x | -1%
Cc1cc(C)nc(N2CCCC(C(=O)Nc3nnc(C)s3)C2)n1 (stereo not given) | 18µM* | -4% | i | x | -6% | -1%[38.3 µM]
SMILES | KB-V1 cytotox | SW480 rereplic | KB-3-1 tox | PTAP TSG101 blk | MCF10A rerep | PINK1 modulator
CCCCN1CC(c2nc3ccccc3n2CCCCOc2cc(C)cc(C)c2)CC1=O (stereo not given) | i | x | i | x | x | 8%
O=C(Cn1cc(C(=O)c2ccncc2)c(=O)c2cc(F)ccc21)Nc1ccc(Cl)cc1 | x | x | x | x | x | 1%
CCOC(=O)CN1C(=O)C(O)(CC(=O)c2ccco2)c2ccccc21 (stereo not given) | u | 12% | u | 1% | u | 9%
CCOC(=O)c1c(C)c(-c2ccccc2)n(CC(=O)NC(CC)Cc2ccccc2)c1C (stereo not given) | i | x | i | x | x | 1%
N#CCSc1nc2ccccc2c(=O)n1C1CCCCC1 | u | 0% | i | -2% | -1% | 4%
Cc1cccc(-c2nc3c(c(SCC(=O)N4CCOCC4)n2)Cc2c(CO)cnc(C)c2O3)c1 | i | -13% | 15µM* | -4% | 0% | 4%
CC1(C)Cc2ccccc2-c2nnc(SCC(=O)N3CCN(c4ccccc4)CC3)n21 | 2.3µM* | 6% | 12µM* | -5% | 28% | 0%[38.3 µM]
Cc1ccc(NC(=S)Nc2ccc(OC(F)F)c(Cl)c2)cc1F | u | -1% | u | -7% | 7% | 16µM*
Fc1ccc(NCc2ccccc2-c2nnc(-c3ccccc3Cl)o2)cc1 | i | x | i | x | x | 7%
Cn1c(N2CCCCC2)nc2c1c(=O)n(Cc1cccc(Br)c1)c(=O)n2C | 10µM* | -6% | i | -1% | 6% | 0%
O=C(C[n+]1cnn(CC(=O)c2ccc(Cl)cc2Cl)c1)c1ccc([N+](=O)[O-])cc1 | i | u | 18µM* | -1% | 11% | -2%
CC(=O)Nc1ccc(OCCCN2CCC(C(O)(c3ccccc3)c3ccccc3)CC2)cc1 | i | x | i | x | x | 0%
COc1cc(OC)cc(C(=O)NCCNc2nc3cc(C)cc(C)c3cc2C#N)c1 | i | u | i | 2% | 16µM* | 3%
COc1ccccc1NS(=O)(=O)c1cc(NC(=O)C2CCC2)ccc1N1CCCCC1 | i | -12% | i | -9% | 3% | -1%
Cn1c(=O)c(/C=C/c2ccccc2)nc2ccccc21 | 15µM* | u | u | -7% | 12µM* | 3%
CC1C2CCC3C4CC=C5CC(N(C)C)CC[C@@]5(C)C4CC[C@@]32CN1C (stereo not given in full) | x | 1% | x | x | -2% | 0%

Bioassay records: PubChem, National Center for Advancing Translational Sciences (NCATS)
